PubChem BioAssay (NCI)
The panel holds about 79,000 compounds, 15% with a hit somewhere; the sample as a whole holds those more often. The source made the active and inactive calls. Cut-off read from the data, not from the text of the source: active = growth inhibition above about 70%; inactive = the rest.

What was measured:
[1] = NCI Yeast Anticancer Drug Screen. Data for the wt1 strain (AID 149);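 note: 0% = growth of vehicle-treated wt1 cultures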; conditions: S. cerevisiae wt1 strain (SPY 50644) growth inhibition, hits give high values
In short: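 wt1 strain grown with compound or vehicle; inhibition taken from the growth difference.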

[2] = NCI Yeast Anticancer Drug Screen. Data for the rad50EPP+ strain (AID 151);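 note: 0% = growth of vehicle-treated control cultures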; conditions: S. cerevisiae rad50 mutant strain, hits give high values
In short: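 Genetically defined yeast (rad50EPP+, DNA damage repair alteration) is grown with compound, and inhibition of growth is expressed relative to vehicle-treated controls.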

[3] = NCI Yeast Anticancer Drug Screen. Data for the mgt1 strain (AID 153); conditions: S. cerevisiae mgt1 mutant growth inhibition, hits give high values
In short: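 In the mgt1 strain, test compounds were added and growth inhibition was determined relative to vehicle-treated controls.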

[4] = NCI Yeast Anticancer Drug Screen. Data for the rad50 strain (AID 155);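 note: 0% = growth of vehicle-only cultures of the same strain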; conditions: S. cerevisiae rad50 strain growth inhibition, hits give high values
In short: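 DNA repair mutant yeast, compound exposure, growth read-out; inhibition is taken relative to vehicle.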

[5] = NCI Yeast Anticancer Drug Screen. Data for the mec2-1 strain (AID 157); conditions: S. cerevisiae mec2-1 strain, hits give high values
In short: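 Each compound was tested on mec2-1 yeast, a strain altered in DNA damage repair or cell cycle control. Growth inhibition is reported relative to vehicle.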

[6] = NCI Yeast Anticancer Drug Screen. Data for the rad14 strain (AID 159);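 note: 0% = growth of vehicle-treated control cultures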; conditions: S. cerevisiae rad14 strain growth inhibition, hits give high values
In short: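 DNA repair-defective yeast, compound-exposed; % growth inhibition derived by comparison with vehicle-treated controls.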

[7] = NCI Yeast Anticancer Drug Screen. Data for the sgs1 mgt1 strain (AID 161);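 note: 0% = growth of cultures given vehicle only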; conditions: S. cerevisiae sgs1 mgt1 strain, hits give high values
In short: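 Genetically altered yeast, compound exposure, growth inhibition relative to vehicle.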

[8] = NCI Yeast Anticancer Drug Screen. Data for the CLN2oe strain (AID 163);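 note: 0% = growth of vehicle-only control cultures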; conditions: S. cerevisiae CLN2oe strain, hits give high values
In short: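 First, the altered yeast strain was treated with each compound; second, its growth was measured; finally, inhibition was derived by comparison with vehicle controls.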

[9] = NCI Yeast Anticancer Drug Screen. Data for the cln2 rad14 strain (AID 165);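 note: 0% = growth equal to vehicle treated cultures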; conditions: S. cerevisiae cln2 rad14 strain, hits give high values
In short: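 Test compounds were added to cln2 rad14 yeast cultures; inhibition of growth was then determined by comparison with vehicle treatment.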

[10] = NCI Yeast Anticancer Drug Screen. Data for the bub3 strain (AID 167); conditions: S. cerevisiae bub3 mutant strain, hits give high values
In short: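 In this screen, a yeast mutant lacking normal mitotic checkpoint function is challenged with compound. Relative growth versus vehicle gives the inhibition value.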

[11] = NCI Yeast Anticancer Drug Screen. Data for the wt2 strain (AID 169);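 note: 0% = growth of vehicle-treated yeast cultures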; conditions: S. cerevisiae wt2 strain growth inhibition, hits give high values
In short: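 The panel's yeast strains carry defined changes in DNA repair or cell cycle genes. Each strain is grown with compound, and growth loss is scored relative to vehicle.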

[12] = NCI Yeast Anticancer Drug Screen. Data for the mlh1 strain (AID 171);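 note: 0% = growth of vehicle-treated control cultures of the same strain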; conditions: S. cerevisiae mlh1 strain growth inhibition, hits give high values
In short: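 Inhibition values reflect reduced yeast growth in the presence of compound, referenced to vehicle controls, using a strain chosen for its alteration in DNA repair or cell cycle control.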

[13] = NCI Yeast Anticancer Drug Screen. Data for the sgs1 strain (AID 173);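 note: 0% = growth of vehicle-only control cultures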; conditions: S. cerevisiae sgs1 mutant, hits give high values
In short: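 Vehicle-treated cultures served as reference for growth inhibition of a yeast strain altered in DNA damage repair or cell cycle control after compound exposure.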

[14] = NCI Yeast Anticancer Drug Screen. Data for the mlh1 rad18 strain (AID 175); conditions: S. cerevisiae mlh1 rad18 strain growth inhibition, hits give high values
In short: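 Inhibition values reflect reduced growth of mutant yeast versus vehicle-treated controls following compound exposure; the mutations affect DNA damage repair.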

[15] = NCI Yeast Anticancer Drug Screen. Data for the rad18 strain (AID 177); conditions: S. cerevisiae rad18 mutant growth inhibition, hits give high values
In short: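 Steps: expose repair-mutant yeast to compound; measure growth; express as inhibition relative to vehicle control.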

[16] = at 5.0 µM (retest, dose inferred, filed as 0.5)
[17] = at 50.0 µM (retest, dose inferred, filed as 5.0)

Measured: growth inhibition

Cc1cnccc1N=Nc1ccc(N(C)C)cc1
inactive: [1]; at 1.2 µM -5% | [1]; at 3.7 µM -6% | [1]; at 11.0 µM -8% | [1]; at 33.0 µM 1% | [1]; at 100.0 µM 1% | [2]; at 1.2 µM 2% | [2]; at 3.7 µM 3% | [2]; at 11.0 µM 7% | [2]; at 33.0 µM 43% | [3]; at 1.2 µM 2% | [3]; at 3.7 µM -2% | [3]; at 11.0 µM 2% | [3]; at 33.0 µM 31% | [3]; at 100.0 µM 41% | [4]; at 1.2 µM -4% | [4]; at 3.7 µM -4% | [4]; [16] -109% | [4]; at 11.0 µM 13% | [4]; at 33.0 µM 27% | [4]; [17] -2% | [4]; at 100.0 µM 37% | [5]; at 1.2 µM -3% | [5]; at 3.7 µM 1% | [5]; [16] -42% | [5]; at 11.0 µM -21% | [5]; at 33.0 µM -4% | [5]; [17] -34% | [5]; at 50.0 µM 30.9% | [5]; at 100.0 µM 3% | [6]; at 1.2 µM -3% | [6]; at 3.7 µM -5% | [6]; at 11.0 µM 12% | [6]; at 33.0 µM 39% | [6]; at 100.0 µM 51% | [7]; [16] -23% | [7]; [17] 46% | [7]; at 50.0 µM 65.8% | [8]; at 1.2 µM 3% | [8]; at 3.7 µM 8% | [8]; at 11.0 µM 15% | [8]; at 33.0 µM 30% | [8]; at 100.0 µM 30% | [9]; [16] -43% | [9]; [17] -19% | [9]; at 50.0 µM 34% | [10]; at 1.2 µM 8% | [10]; at 3.7 µM 10% | [10]; [16] -33% | [10]; at 11.0 µM 14% | [10]; at 33.0 µM 32% | [10]; [17] 69% | [11]; at 1.2 µM 0% | [11]; at 3.7 µM -1% | [11]; at 11.0 µM 2% | [11]; at 33.0 µM 13% | [11]; at 100.0 µM 4% | [12]; at 1.2 µM -1% | [12]; at 3.7 µM 1% | [12]; at 11.0 µM 0% | [12]; at 33.0 µM 24% | [12]; at 100.0 µM 31% | [13]; at 1.2 µM 2% | [13]; at 3.7 µM 3% | [13]; at 11.0 µM 32% | [13]; at 33.0 µM 52% | [13]; at 100.0 µM 49% | [14]; [16] -95% | [14]; [17] -7% | [14]; at 50.0 µM 36.1% | [15]; at 1.2 µM -4% | [15]; at 3.7 µM -4% | [15]; at 11.0 µM 9% | [15]; at 33.0 µM 25% | [15]; at 100.0 µM 30%
active: [2]; at 100.0 µM 90% | [4]; at 50.0 µM 81.8% | [10]; at 50.0 µM 89% | [10]; at 100.0 µM 79%
